The text below walks through data of the supplement of paper PMC9262897, “Low-cost anti-mycobacterial drug discovery using engineered E. coli” (Nature Communications, 2022).

Counter-ions that a name gives are not always drawn. ± gives the standard deviation of the averaged measurements.

Assay in all cases: growth (OD600 after 10 h); higher = more growth (less inhibition)
Assay [1] has as its system E. coli TESEC Alr+ wild-type control. Conditions: compound 0.1 mM; raw OD600 reference: median of DMSO wells 0.241, cell-free background 0.041. On the procedure:
(§1)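 TESEC Mtb Alr E. coli, or the Alr+ wild-type control, in 384-well plates with Prestwick library compounds at 0.1 mM and 1% DMSO, across arabinose induction levels of 1E3 to 1E7 nM. Growth is read as OD600 after 10 h at 37 °C in triplicate biological replicates.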

Assay [2] has as its system E. coli TESEC Mtb Alr. Conditions: compound 0.1 mM. Here is the method: as §1
The subject of a further assay is E. coli TESEC Mtb Asd. As to conditions: compound 0.1 mM. Here is the method:
(§2)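 TESEC E. coli strains in which the native enzyme is deleted and replaced by arabinose-inducible Mtb Asd, DapB, CysH or TrpD, each grown in its selective medium. Strains were screened against the Prestwick library at 0.1 mM and 1% DMSO in 384-well format at low and high arabinose induction. Growth is read as OD600 after 10 h in triplicate.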

In another assay the test system is E. coli TESEC Mtb DapB. Conditions: compound 0.1 mM. On the procedure:
as §2

Assay [3] relates to E. coli TESEC Alr+ wild-type control. Conditions: compound 0.1 mM; raw OD600 reference: median of DMSO wells 0.49, cell-free background 0.052. Here is the method:
(§3)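 TESEC Mtb Alr E. coli (ΔaraC ΔtolC ΔentC Δalr ΔdadX, arabinose-inducible Mtb Alr) or the Alr+ wild-type control strain, grown in defined M9-fructose medium without D-alanine in 96-well plates with Prestwick library compounds at 0.1 mM and 1% DMSO. Low Alr induction is 0.1 µM arabinose and high induction is 10 mM arabinose.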

In assay [4] the test system is E. coli TESEC Mtb Alr. As to conditions: compound 0.1 mM. On the procedure:
as §3
The source holds these as a separate data set.

[5] abbreviates: arabinose 1000 nM, raw OD600 reference: median of DMSO wells 0.294, cell-free background 0.041.
[6] abbreviates: arabinose 10000 nM, raw OD600 reference: median of DMSO wells 0.264, cell-free background 0.041.
Setting [7] is: arabinose 100000 nM, raw OD600 reference: median of DMSO wells 0.201, cell-free background 0.041.
[8] abbreviates: arabinose 1000000 nM, raw OD600 reference: median of DMSO wells 0.193, cell-free background 0.041.
[9] abbreviates: arabinose 10000000 nM, raw OD600 reference: median of DMSO wells 0.146, cell-free background 0.041.
Setting [10] is: arabinose induction (level): High, raw OD600 reference: median of DMSO wells 0.331, cell-free background 0.041.
[11] abbreviates: arabinose induction (level): Low, raw OD600 reference: median of DMSO wells 0.417, cell-free background 0.041.
Where [12] appears, read: arabinose induction (level): High, raw OD600 reference: median of DMSO wells […], cell-free background 0.041.
Where [13] appears, read: arabinose induction (level): Low, raw OD600 reference: median of DMSO wells 0.227, cell-free background 0.041.
[14] abbreviates: arabinose 100 nM, raw OD600 reference: median of DMSO wells 0.413, cell-free background 0.052.
[15] abbreviates: arabinose 10000000 nM, raw OD600 reference: median of DMSO wells […], cell-free background 0.052.

For the compound `CN1Cc2c(N)cccc2C(c2ccccc2)C1` (configuration not stated) [Nomifensine maleate], the growth in assay [1] was found to be 0.225 ± 0.0061; in the assay on E. coli TESEC Mtb Alr [2] (setting [5]), 0.273 ± 0.0089; with E. coli TESEC Mtb Alr [2] (setting [6]), 0.249 ± 0.0043; with E. coli TESEC Mtb Alr [2] (setting [7]), 0.19 ± 0.036; with E. coli TESEC Mtb Alr [2] (setting [8]), 0.1674 ± 0.0015; with E. coli TESEC Mtb Alr [2] (setting [9]), 0.141 ± 0.0063. Also, the growth with E. coli TESEC Mtb Asd (setting [10]) was 0.243 ± 0.026; in the assay on E. coli TESEC Mtb Asd (setting [11]), 0.357 ± 0.038; in the assay on E. coli TESEC Mtb DapB (setting [12]) it was 0.175 ± 0.013; in the assay on E. coli TESEC Mtb DapB (setting [13]) it was 0.181 ± 0.025; in assay [3], 0.498 ± 0.078; in the assay with E. coli TESEC Mtb Alr [4] (setting [14]), 0.4122 ± 0.0024. In the assay on E. coli TESEC Mtb Alr [4] (setting [15]), this compound gave a growth of 0.348 ± 0.019.

Regarding `C#CCN(C)CCCOc1ccc(Cl)cc1Cl` [Clorgyline hydrochloride], the growth came to 0.14 ± 0.0066 in assay [1]; 0.168 ± 0.0046 with E. coli TESEC Mtb Alr [2] (setting [5]); 0.175 ± 0.0062 with E. coli TESEC Mtb Alr [2] (setting [6]); 0.174 ± 0.0076 with E. coli TESEC Mtb Alr [2] (setting [7]); 0.0744 ± 0.0031 with E. coli TESEC Mtb Alr [2] (setting [8]); 0.133 ± 0.011 with E. coli TESEC Mtb Alr [2] (setting [9]). The growth turned out to be 0.25 ± 0.093 with E. coli TESEC Mtb Asd (setting [10]); 0.21 ± 0.04 in the assay on E. coli TESEC Mtb Asd (setting [11]); 0.158 ± 0.013 in the assay with E. coli TESEC Mtb DapB (setting [12]); 0.208 ± 0.016 in the assay with E. coli TESEC Mtb DapB (setting [13]); 0.458 ± 0.027 in assay [3]; 0.392 ± 0.0072 with E. coli TESEC Mtb Alr [4] (setting [14]). Besides, the growth with E. coli TESEC Mtb Alr [4] (setting [15]) worked out at 0.222 ± 0.016.

As for `CCC(C)(C)C(=O)O[C@H]1C[C@@H](C)C=C2C=C[C@H](C)[C@H](CC[C@@H]3C[C@@H](O)CC(=O)O3)[C@H]21` [Simvastatin], the growth stood at 0.198 ± 0.017 in assay [1]; 0.201 ± 0.015 in the assay on E. coli TESEC Mtb Alr [2] (setting [5]); 0.161 ± 0.0024 in the assay on E. coli TESEC Mtb Alr [2] (setting [6]); 0.113 ± 0.0033 in the assay on E. coli TESEC Mtb Alr [2] (setting [7]); 0.053 ± 0.0021 in the assay on E. coli TESEC Mtb Alr [2] (setting [8]); 0.0742 ± 0.004 with E. coli TESEC Mtb Alr [2] (setting [9]). The growth in the assay with E. coli TESEC Mtb Asd (setting [10]) stood at 0.0906 ± 0.015; with E. coli TESEC Mtb Asd (setting [11]), 0.197 ± 0.023; in the assay with E. coli TESEC Mtb DapB (setting [12]), 0.161 ± 0.021; with E. coli TESEC Mtb DapB (setting [13]), 0.175 ± 0.0069; in assay [3] it was 0.311 ± 0.016; in the assay on E. coli TESEC Mtb Alr [4] (setting [14]) it was 0.392 ± 0.014. Further, the growth with E. coli TESEC Mtb Alr [4] (setting [15]) came out at 0.0705 ± 0.023.

Take `O=C(O)COC(=O)Cc1ccccc1Nc1c(Cl)cccc1Cl` [Aceclofenac]: the growth in assay [1] was found to be 0.154 ± 0.0035; in the assay with E. coli TESEC Mtb Alr [2] (setting [5]), 0.205 ± 0.019; with E. coli TESEC Mtb Alr [2] (setting [6]) it was 0.223 ± 0.015; in the assay with E. coli TESEC Mtb Alr [2] (setting [7]) it was 0.12 ± 0.007; with E. coli TESEC Mtb Alr [2] (setting [8]), 0.141 ± 0.0064; in the assay with E. coli TESEC Mtb Alr [2] (setting [9]), 0.132 ± 0.012. Further, the growth stood at 0.205 ± 0.026 in the assay with E. coli TESEC Mtb Asd (setting [10]); 0.263 ± 0.011 with E. coli TESEC Mtb Asd (setting [11]); 0.156 ± 0.0075 in the assay on E. coli TESEC Mtb DapB (setting [12]); 0.176 ± 0.028 with E. coli TESEC Mtb DapB (setting [13]); 0.424 ± 0.0057 in assay [3]; 0.352 ± 0.034 with E. coli TESEC Mtb Alr [4] (setting [14]). The growth in the assay on E. coli TESEC Mtb Alr [4] (setting [15]) came out at 0.244 ± 0.015.
